# SARS PLpro yeast = SARS-CoV PLP inhibition in yeast | S. cerevisiae expressing SARS-CoV PLpro, growth rescue | actives 0.19% (n = 330,000) | Potency, µM (highest dose often 32.9 µM), inactives show at the top dose activity, positive = growth rescue, hits mostly activators; calls by dose curve; also: potency is read from the fitted curve at half-maximal effect; 0% is about no effect; nearly all actives have a fitted effect of over 55% in size
# NS1 inh = blocks influenza NS1 protein function | Potency, µM (top dose mostly 46.1 µM), for the others: at the top dose activity, positive = more growth | actives 0.4% (n = 270,000); calls by dose curve; also: potency is read from the fitted curve at half-maximal effect; actives are rising curves; nearly all actives have a fitted effect of over 50% in size
#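 A cell-based growth assay was used: compounds that relieve NS1-induced slow growth of budding yeast raise OD600. Assay medium was yeast nitrogen base with ammonium sulphate and -URA supplement, pH 6.0, with 2% galactose.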
# LmPK inhibitor = inhibitors of Leishmania mexicana pyruvate kinase; Q27686; purified LmPK, Kinase-Glo ATP luminescence, 1 h; Potency, µM (doses to about 57.5 µM), without a hit: at the top dose activity change, negative = inhibition, hits mostly inhibitors; actives 0.37% (n = 290,000); also: potency is read from the fitted curve at half-maximal effect; % is scaled to controls: 0 for no effect and ±100 for the full control effect
# Target sequence (Q27686 whole entry, looked up): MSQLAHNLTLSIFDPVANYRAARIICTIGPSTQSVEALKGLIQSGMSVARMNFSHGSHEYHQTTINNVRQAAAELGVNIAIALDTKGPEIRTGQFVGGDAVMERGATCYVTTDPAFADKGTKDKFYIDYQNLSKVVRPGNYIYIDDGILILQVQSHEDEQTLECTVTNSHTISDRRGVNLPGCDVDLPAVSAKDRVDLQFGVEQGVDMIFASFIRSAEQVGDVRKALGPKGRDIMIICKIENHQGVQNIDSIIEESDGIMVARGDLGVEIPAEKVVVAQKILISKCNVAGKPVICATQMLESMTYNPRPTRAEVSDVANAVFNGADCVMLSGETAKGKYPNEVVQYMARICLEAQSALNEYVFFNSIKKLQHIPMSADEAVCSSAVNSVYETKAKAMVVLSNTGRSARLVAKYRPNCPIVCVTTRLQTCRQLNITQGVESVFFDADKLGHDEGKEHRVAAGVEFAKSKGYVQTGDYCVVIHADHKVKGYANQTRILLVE
#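 qHTS format; LmPK 0.1 nM; substrates PEP 0.5 mM and ADP 0.1 mM. One-hour room-temperature incubation, then coupled luciferase luminescence; 0.5 nM enzyme wells mark activation.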
# TbPYK inhibitor = T. brucei pyruvate kinase inhibition; Q57TT1; TbPYK enzyme, Kinase-Glo Plus ATP luminescence, 45 min; Potency, µM (top dose mostly 76.8 µM), inactives show top-dose activity, negative = inhibition, hits mostly inhibitors; actives 0.12% (n = 410,000); AID 624173; also: potency is read from the fitted curve at half-maximal effect; % is scaled to controls: 0 for no effect and ±100 for the full control effect; nearly all actives have a fitted effect of over 50% in size
#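 T. brucei PYK with substrate was exposed to pin-transferred compounds across a concentration series, then started with 130 uM ADP (final). After 45 min at room temperature, Kinase-Glo Plus luminescence was read, normalized and curve-fitted.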
# Cycloheximide cs = affects cycloheximide protein synthesis inhibition readout, counter-screen; cell reporter, cycloheximide protein synthesis inhibition counterscreen; max response, %; actives 12% (n = 300,000); AID 2314; in the data active = max response mostly above about 13%, no sharp cut-off; inactive = mostly below about 14%; also: read at 38.3 µM for the half of the compounds with a filed dose; 0% is about no effect
# Shiga toxin inh = blocks Shiga toxin action in Vero cells; Vero cells, Shiga toxin protein synthesis inhibition reporter; inhibition, % at 38.7 µM; actives 9.2% (n = 290,000); AID 2315; in the data active = inhibition mostly above about 28%, no sharp cut-off; inactive = mostly below about 43%; also: 0% is about no effect
# * marks the source's active call; other numbers are inactive results; u = inconclusive; x = not tested or not shown; [ ] = remark or other dose. This is one part of a sample in which hits are shown more often than they occur. Unless noted, calls follow the shape of the dose curve; as a rule, active = well fitted curve in the direction sought with a large enough effect; inconclusive = small, poorly fitted or top-dose-only effect, or another doubt; inactive = no such curve, though single readings can be large; an effect the other way counts as inactive or inconclusive.
SMILES,SARS PLpro yeast,NS1 inh,LmPK inhibitor,TbPYK inhibitor,Cycloheximide cs,Shiga toxin inh
O=C(NC(=S)N1CCN(c2ccccn2)CC1)c1ccco1,0%,1%,-1%,-8%,18*,36
Cc1cc(C)c2c(=O)n(-c3ccccc3)[nH]c2n1,-1%,-4%,2%,4%,51*,88*
Cc1cccc(NC(=O)CSc2nc3sc(C)cc3c(=O)n2C)c1,x,x,x,-17%,x,x
COc1ccc(CN2C[C@H]3CON(C)[C@H]3C[C@H]2c2ccc(-c3ccccc3)cc2)cc1,x,x,x,6%,x,x
CCc1ccc2oc(-c3cc(N=Cc4cccc(OC)c4O)ccc3O)nc2c1,-3%,1%,-25%,-9%,29*,104*
CCc1ccc(NC(=O)c2cnc3scc(C)n3c2=O)cc1,-3%,-72%,-1%,-6%,34*,11*
COc1cccc(C(=O)Nc2ccc3[nH]ncc3c2)c1OC,-9%,-9%,-1%,-12%,32*,71*
COc1ccc(C(=O)c2cc3cccc(OC)c3o2)cc1,-3%,-11%,u,-5%,41*,98*
Cn1c(=O)c2c(nc(N3CCCCC3)n2CC(O)COc2ccccc2)n(C)c1=O (configuration not stated),9%,-2%,6%,3%,-4,-12
Cc1nnc(N/N=C/c2cc(C)n(-c3ccc(F)cc3)c2C)n1N,-9%,-19%,3%,0%,24*,4
CSc1ncc(C(=O)Nc2cccc(Cl)c2C)c(C)n1,-1%,-1%,2%,-1%,15,4
CNS(=O)(=O)c1cccc(C(=O)OCC(=O)c2ccc3c(c2)OCCO3)c1,-1%,x,x,3%,x,x
O=C(O)Cc1sc(NC2CCCCC2)nc1-c1ccc(Cl)cc1,7%,15%,-2%,-18%,54*,42*
COc1cc(OC)c(Nc2ncnc3onc(-c4cccc(Cl)c4)c23)cc1Cl,x,x,x,7%,x,x
O=C1Nc2ccccc2Nc2ncccc21,12%,13%,7%,2%,-3,-7
CCc1nn(CC(=O)N2CCCCC2)c(=O)c2cc3occc3n12,x,x,x,2%,x,x
Cc1ccc(C(=O)Nc2ccc(F)cc2)cc1S(=O)(=O)N1CCOCC1,x,x,x,3%,x,x
COc1ccc(C(=O)CNc2ccccc2Br)cc1,0%,-10%,-2%,10%,41*,74*
CCOc1ccc(Nc2nc(-c3cccnc3)cs2)cc1,13%,-5%,-5%,4%,40*,57*
COc1ccc(Oc2ccc(C(F)(F)F)cc2NC(=O)c2ccc(OC)cc2)cc1,-2%,-5%,-2%,1%,-2,-9
C/C(=N/NC(=O)c1ccncc1)c1ccccc1,-1%,1%,-1%,2%,9,x
c1ccc(Cc2nc(-c3ccccn3)no2)cc1,-2%,-29%,-13%,-14%,50*,94*
O=C(COc1ccc(Cl)cc1Cl)OCn1nnc2ccccc2c1=O,-5%,2%,5%,4%,2,-14
CCc1ccc(-n2nc(CO)c(C(=O)NC)n2)cc1,x,x,x,0%,x,x
Cc1ccc(C)c(NC(=O)CSc2nnc(-c3cc(C)[nH]n3)n2N)c1,0%,-2%,0%,1%,4,-2
SMILES,SARS PLpro yeast,NS1 inh,LmPK inhibitor,TbPYK inhibitor,Cycloheximide cs,Shiga toxin inh
C/C(=N\NC(=S)NCc1ccccc1)c1ccc(C#N)cc1,1%,-2%,1%,-3%,-2,-5
CCOC(=O)C1CCN(C2=C(NS(=O)(=O)c3ccc(Br)cc3)C(=O)c3ccccc3C2=O)CC1,-3%,25%,-8%,-11%,16*,5
Cn1c(=O)c2sccc2n(Cc2ccccc2)c1=O,4%,-20%,-3%,2%,-2,-7
O=C(Nc1cccnc1)c1ccc(Cl)c(S(=O)(=O)N2CCCCCC2)c1,-13%,-49%,4%,1%,21*,55
O=C(O)/C(=C/c1ccco1)NC(=O)c1ccc(Br)o1,-1%,7%,6%,1%,-3,-59
COc1cccc(C(=O)NCCS(=O)(=O)NC2CCCC2)c1,0%,x,x,3%,x,x
CCN(CC)C(=O)C1CCN(Cc2ccc(OCc3ccccc3)cc2)CC1,2%,-29%,1%,8%,-4,12
COc1cccc(-c2onc3ccc(C(C)=O)cc23)c1,0%,0%,8%,1%,15*,31
Cc1ccc(C)c(NC(=O)CCCCCCCCCCC2COCCO2)c1 (configuration not stated),11µM*,6%,2%,-11%,-8,-14
CCCCc1ccc(-c2nc(NC(=O)C3C4CCC(O4)C3C(=O)O)sc2C)cc1 (configuration not stated),-29%,-115%,1%,x,44*,58*
COc1ccc2c(c1)C(=O)CC(c1ccccc1F)O2 (configuration not stated),-14%,-3%,1%,-4%,13*,36*
CC1CCCC(NC(=O)COC(=O)CCSc2ccccc2)C1C (configuration not stated),-5%,x,8%,-8%,-2,4
Cc1ccc(C(=O)c2ccccc2C(=O)OCC(=O)Nc2ccc(SC(F)F)cc2)cc1,4%,u,-6%,-1%,16*,49
COCC(=O)Nc1nnc(COc2ccc(Cl)cc2)s1,-20%,4%,4%,-6%,20*,73*
CCCc1ncc(C(=O)c2ccc(OC)cc2)n1C,-2%,-1%,-2%,-7%,17,42*
C(=N\Nc1nc2ccccc2[nH]1)/C1CCCCC1,12%,x,-12%,-2%,61*,114*
COc1ccc(CCNC(=O)c2coc(=O)c(Br)c2)cc1,1%,2%,1%,10%,26*,71*
CCCCOC(=O)Nc1ccc2c(C)cc(=O)oc2c1,-13%,-7%,-14%,-4%,52*,59*
O=C(CCc1ccccc1)Nc1ccc2c(c1)OCO2,-2%,-24%,0%,2%,53*,89*
CC(C)C[C@@H]1COc2cccc(N3CCC[C@H]3CO)c2S(=O)(=O)N1,x,x,x,-13%,x,x
Cc1ccc(Nc2ccc(-n3ccnc3)nn2)cc1C,-8%,-81%,4%,-8%,22*,2
O=C(Nc1cccc(S(=O)(=O)NC2=NCCC2)c1)c1ccccc1OC(F)F,-2%,x,x,0%,x,x
O=C(c1cc(Br)c(Br)s1)N1CCc2ccccc2C1,-13%,x,x,0%,x,x
CCOc1ccc(/C=N/Nc2ccccn2)cc1OC,3%,x,-2%,5%,39*,110*
Cc1ccc(Nc2nc(-c3cccnc3)nc3ccccc23)cc1,5%,9%,2%,1%,1,11
COc1ccc(/C=C/C(=O)Oc2ccc(/C=N\NC(=O)c3ccc(F)cc3)cc2)cc1,13%,9%,7%,1%,-4,4
O=C(c1ccc(CS(=O)Cc2ccc(Cl)cc2)o1)N1CCN(C2CCCCC2)CC1 (configuration not stated),x,x,x,-1%,x,x
COc1ccccc1OCCSc1ncnc2nc[nH]c12,-2%,2%,-2%,-5%,-2,19
